From PubChem BioAssay AID720621 (The Scripps Research Institute Molecular Screening Center, 2013)
The other results are listed elsewhere or left out. A number with no mark means an inactive call. Calls of active or inactive are those of the source.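 The calls were made as follows: active = inhibition above the mean of test compounds lying between the control limits plus 3 SD of those (cut at about 14% in these data); inactive = the rest.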

What follows are compounds tested against Fibrinogen beta chain (Homo sapiens) (UniProt P02675) (assay: DD(E) binders in alternate-peptide displacement assay, confirmation, counter-screen for fibrin DD(E)-Tn6 binding project, biochemical, fluorescence polarization, human fibrin (AID 720621;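 also: 0% = median of compound wells and 100% = wells with Aha-Tn7 blocking peptide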)). Details: TRITC-Tn6 fluorescence polarization displacement, at 8.3 µM, stronger effect = higher value, 0% = median of compound wells, not DMSO.
Chain of Fibrinogen beta chain (Homo sapiens) (P02675 whole entry, looked up): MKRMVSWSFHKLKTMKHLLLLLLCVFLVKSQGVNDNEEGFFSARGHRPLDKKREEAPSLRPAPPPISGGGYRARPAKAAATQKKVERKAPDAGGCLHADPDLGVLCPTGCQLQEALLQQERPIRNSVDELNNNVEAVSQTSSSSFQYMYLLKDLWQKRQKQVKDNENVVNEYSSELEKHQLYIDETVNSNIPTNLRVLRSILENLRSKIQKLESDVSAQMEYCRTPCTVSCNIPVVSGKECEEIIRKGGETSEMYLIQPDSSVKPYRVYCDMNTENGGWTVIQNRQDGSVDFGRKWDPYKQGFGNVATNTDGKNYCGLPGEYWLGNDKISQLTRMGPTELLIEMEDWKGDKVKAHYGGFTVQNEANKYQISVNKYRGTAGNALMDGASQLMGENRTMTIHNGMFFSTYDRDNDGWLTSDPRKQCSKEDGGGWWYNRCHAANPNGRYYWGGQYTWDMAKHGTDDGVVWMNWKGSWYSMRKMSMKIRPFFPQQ
In the case of `CN1c2ccc(C=O)c3c(C=O)ccc(c23)N(C)C1(C)C`, the inhibition is reported as 1.94%. With `O=c1[nH]n(-c2ccc([N+](=O)[O-])cc2)c(=O)c2ccccc12` the inhibition was -1.25%. Work on `O=c1cc(Cn2nnc(-c3ccc(Cl)cc3)n2)nc2sccn12` yielded an inhibition of 0.44%. In the case of `CCc1cc(-c2nnc(SCC(=O)NC3CC3)n2C)cs1`, the inhibition is reported as 0.11%. Compound `Cc1cc(C)c2nc(NC(=O)C3CCCO3)sc2c1` (stereo unspecified) has an inhibition of 9.86%. `Oc1ccc(N=Cc2sc3ccccc3c2Cl)cc1` showed an inhibition of -3.72%. `CCC1C(=O)NCCN1C(=O)c1ccc2nc(Cc3ccc(OC)cc3)oc2c1` (stereo unspecified) gave an inhibition of -2.38%. `Cc1ccc(-c2nc(C)sc2CC(=O)O)cc1` was tested, and the inhibition was 1.12%. With `Cc1ccc(NC(=O)CN2CCc3ccccc3C2)cc1` the inhibition was -3.5%. `Cc1ccc(-c2nn(-c3ccccc3)cc2/C=C/C(=O)Nc2cccc(S(N)(=O)=O)c2)cc1` showed an inhibition of 9.5%. `Cc1cc2cc(CNC(=O)c3ccc(S(=O)(=O)N4CCOCC4)cc3)ccc2[nH]1` was tested, and the inhibition was -5.66%. For `Cc1nn(C)cc1N1C(=O)c2cccc3c(N)ccc(c23)C1=O`, the inhibition was 12.5%. `O=C(Nc1cccc(-c2nc3ccccc3[nH]2)c1)c1ccc(C(=O)Nc2cccc(-c3nc4ccccc4[nH]3)c2)cc1` gave an inhibition of 4.67%. `CONc1nc2nonc2nc1NOC` showed an inhibition of 0.1%. Work on `O=C(NCCNc1ccccc1[N+](=O)[O-])c1ccccc1F` yielded an inhibition of 1.36%. `CCc1ccccc1NC(=S)Nc1cc(OC)c(NC(=O)C(C)C)cc1OC` showed an inhibition of 2.55%. In the case of `CCOCC(=O)NCc1ccc2c(c1)cc(C)n2C`, the inhibition is reported as 3.45%. `COc1ccc(Nc2nc(-c3ccccc3)cs2)cc1` was tested, and the inhibition was 3.89%. `Cc1cc2nc3c(=O)[nH]c(=O)nc-3n(C[C@H](O)[C@H](O)[C@H](O)CO)c2cc1C` was tested, and the inhibition was 53.3% (active). `CCOC(=O)N1CCN(Cc2nc(N)nc(Nc3ccc(C)cc3)n2)CC1` was tested, and the inhibition was -2.92%. Work on `Cc1cc2ccccc2n1CCNC(=O)COc1ccc2ccccc2c1` yielded an inhibition of 4.66%. In the case of `O=C(CCl)NNc1cccc(Cl)n1`, the inhibition is reported as -4.59%. `COc1cc(NC(=O)c2ccc(CNc3c(N4CCCC4)c(=O)c3=O)cc2)cc(OC)c1OC` was tested, and the inhibition was -3.04%. `Cc1nnsc1S(=O)(=O)Cc1ccccc1Cl` gave an inhibition of -7.19%. For `COc1ccc(N2C(=O)NC(NS(=O)(=O)c3ccc(Cl)cc3)(C(F)(F)F)C2=O)cc1` (stereo unspecified), the inhibition was 9.3%. `COc1ccc(Nc2nc(-c3cccnc3)nc3ccccc23)cn1` gave an inhibition of 1.38%.
